According to PubChem BioAssay (Tox21):
Results filed as inconclusive are left out. Active and inactive are the calls of the source. Unless noted, calls come from the whole dose curve.

Experiments:
[1] = Nuclear factor erythroid 2-related factor 2/antioxidant responsive element (Nrf2/ARE) small molecule agonists: qHTS cell viability counter screen in human keratinocytes (AID 1919968; active = well fitted curve in the direction sought with a large enough effect in the repeat runs; an effect the other way counts as inactive or inconclusive; note: nearly all actives have a fitted effect of over 55% in size)
Summary of the method: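 KeratinoSens cells (HaCaT keratinocytes stably carrying an ARE-luciferase reporter) were seeded at 1,500 cells/well and rested 5 h at 37 C/5% CO2. They were then exposed to compounds in DMSO for 23 h. Viability was read by CellTiter-Fluor fluorescence after 1 h.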

[2] = Nuclear factor erythroid 2-related factor 2/antioxidant responsive element (Nrf2/ARE) small molecule agonists: luciferase reporter gene qHTS assay in human keratinocytes (AID 1919969); note: nearly all actives have a fitted effect of over 35% in size; note: potency is the fitted concentration of half-maximal effect
[3] = target: Gonadotropin-releasing hormone receptor (Homo sapiens) (UniProt P30968); assay: Human gonadotropin-releasing hormone receptor (GnRHR) small molecule agonists, calcium flux assay in GnRHR-HEK293 cells (AID 1920063); note: nearly all actives have a fitted effect of over 35% in size
Summary of the method: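 HEK293 cells stably expressing human GnRHR were plated 18 h at 37 °C, loaded with calcium dye 1 h at 37 °C, then given compound in agonist mode; fluorescence (Ex/Em 480/540) read kinetically for 3 min at 1 s intervals.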

[4] = target: KiSS-1 receptor (Homo sapiens) (UniProt Q969F8); assay: Human kisspeptin (KISS1R) small molecule agonists, calcium flux assay in KISS1R-HEK293 cells (AID 1920064; active = well fitted curve in the direction sought with a large enough effect in the repeat runs; an effect the other way counts as inactive or inconclusive)
Summary of the method: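 HEK293 cells stably expressing human KISS1R were plated 18 h at 37 °C, loaded with calcium dye for 1 h at 37 °C, then given compound by pin tool. Fluorescence (Ex/Em 480/540) was read kinetically for 3 min.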

[5] = G protein-coupled receptor (GPCR) small molecule agonists, calcium flux assay: HEK293 wild type cell line counter screen (AID 1920065)
Summary of the method: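 Cells were plated and cultured 18 h at 37 C/5% CO2, then loaded with calcium dye for 1 h at 37 C. Compounds in DMSO were pin-transferred in agonist mode, and fluorescence (Ex/Em 480/540) was read kinetically for 3 min at 1 s intervals.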

[6] = p53 small molecule agonists, cell-based qHTS assay with human liver microsomes (AID 1963577)
Summary of the method: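 p53RE-bla reporter cells were pre-incubated 5 h at 37 C, then treated with compounds plus human liver microsomes (0.5 mg/mL final) and NADPH (0.5 mg/mL final) for 16 h at 37 C. Beta-lactamase activity was read by LiveBLAzer fluorescence after 2 h at room temperature.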

[7] = p53 small molecule agonists, cell-based qHTS assay with rat liver microsomes (AID 1963578)
Summary of the method: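 p53RE-bla cells were exposed to compounds together with rat liver microsomes (0.5 mg/mL final) and NADPH (0.5 mg/mL final) for 16 h at 37 C, then read by LiveBLAzer beta-lactamase fluorescence after 2 h at room temperature.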

[8] = p53 small molecule agonists, cell-based qHTS assay with human liver microsomes: qHTS cell viability counter screen (AID 1963579); note: nearly all actives have a fitted effect of over 45% in size
Summary of the method: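 p53RE-bla cells (4,000/well) were pre-incubated 5 h at 37 C, then given compounds in DMSO plus human liver microsomes (0.5 mg/mL final) and NADPH (0.5 mg/mL final) for 16 h at 37 C. Viability was read by CellTiter-Glo luminescence.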

[9] = p53 small molecule agonists, cell-based qHTS assay with rat liver microsomes: qHTS cell viability counter screen (AID 1963580); note: nearly all actives have a fitted effect of over 45% in size
Summary of the method: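 Intracellular ATP, by CellTiter-Glo luminescence, defines viability. HCT-116 p53RE-bla cells, 4,000 per well, were compound-treated in the presence of rat liver microsomes and NADPH for 16 h at 37 C.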

[10] = p53 small molecule agonists, cell-based qHTS assay: qHTS cell viability counter screen (AID 1963581); note: nearly all actives have a fitted effect of over 45% in size; note: potency is the fitted concentration of half-maximal effect
Summary of the method: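 p53RE-bla HCT-116 cells were exposed to compounds for 16 h at 37 C; after the beta-lactamase FRET read in the same wells, CellTiter-Glo was added and luminescence (intracellular ATP) read after 30 min at room temperature.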

[11] = p53 small molecule agonists, cell-based qHTS assay (AID 1963582; active = well fitted activation curve with a large enough effect in the signal ratio in the repeat runs, not every such curve was filed as active; the % refers to the signal ratio)
Summary of the method: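 p53RE-bla beta-lactamase reporter cells rested 5 h at 37 C/5% CO2, then received compounds in DMSO by pin transfer and were incubated 16 h at 37 C. LiveBLAzer B/G FRET substrate was loaded for 2 h at room temperature before fluorescence reading.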

[12] = target: 5-hydroxytryptamine receptor 2A (Homo sapiens) (UniProt P28223); assay: 5-hydroxytryptamine receptor 2A (HTR2A) small molecule antagonists, cell-based qHTS assay (AID 1963586); note: nearly all actives have a fitted effect of over 45% in size; note: potency is the fitted concentration of half-maximal effect
Summary of the method: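 Antagonist-mode intracellular calcium assay: DOI (4 nM) added after 5 min compound pre-incubation at room temperature to dye-loaded HTR2A-CHO cells. Fluorescence followed for 3 min, sampled every second.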

[13] = target: 5-hydroxytryptamine receptor 2A (Homo sapiens) (UniProt P28223); assay: 5-hydroxytryptamine receptor 2A (HTR2A) small molecule agonists, cell-based qHTS assay (AID 1963587); note: nearly all actives have a fitted effect of over 30% in size
Summary of the method: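 Kinetic calcium-flux fluorescence (2 min, 1 sec intervals) after compound addition in agonist mode. HTR2A-CHO cells were cultured 18 h, then dye-loaded 1 h at 37 C.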

[14] = target: Muscarinic acetylcholine receptor M1 (Homo sapiens) (UniProt P11229); assay: Cholinergic receptor muscarinic 1 (CHRM1) small molecule antagonists, cell-based qHTS assay (AID 1963588); note: nearly all actives have a fitted effect of over 40% in size
Summary of the method: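 CHRM1-CHO calcium-flux assay, antagonist mode. Cells were seeded 18 h, dye-loaded 1 h at 37 C and given compound for 5 min at RT, then acetylcholine was added at 50nM. FDSS fluorescence was read 3 min; 15 concentrations, three runs.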

[15] = target: Muscarinic acetylcholine receptor M1 (Homo sapiens) (UniProt P11229); assay: Cholinergic receptor muscarinic 1 (CHRM1) small molecule agonists, cell-based qHTS assay (AID 1963589); note: nearly all actives have a fitted effect of over 35% in size
Summary of the method: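 CHO cells stably expressing human CHRM1, seeded 18 h at 37 C/5% CO2, dye-loaded 1 h at 37 C, then given compound in agonist mode; intracellular calcium fluorescence read kinetically at 1 s intervals. Fifteen concentrations, three independent runs.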

[16] = cAMP Responsive Elements (CRE) small molecule antagonists, cell-based qHTS assay (AID 1963591; active = well fitted inhibition curve with a large enough effect in the signal ratio in the repeat runs, not every such curve was filed as active; the % refers to the signal ratio)
Summary of the method: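 CRE-bla HEK293T cells were plated 18 h at 37 °C/5% CO2, pinned with compound in DMSO, then stimulated with NKH477 at 0.25 uM final for 3 h. LiveBLAzer B/G FRET substrate was added and plates incubated 2 h at room temperature.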

[17] = target: Beta-2 adrenergic receptor (Homo sapiens) (UniProt P07550); assay: Adrenergic beta2 receptor (ADRB2) small molecule antagonists, cell-based qHTS assay (AID 1963592); note: series mostly up to about 92 µM; nearly all actives have a fitted effect of over 50% in size
Summary of the method: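 Cells (CHO, stable ADRB2 overexpression) incubated 18-20hr at 37C; compounds added from DMSO; agonist mix (1nM isoproterenol, 100uM IBMX, 25uM Ro-20-1724) added; 0.5hr RT; d2-cAMP and anti-cAMP-cryptate added; 1hr RT; 665/615 nm read.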

[18] = target: D(2) dopamine receptor (Homo sapiens) (UniProt P14416); assay: Dopamine D2 receptor (DRD2) small molecule agonists, cell-based qHTS assay (AID 1963594); note: nearly all actives have a fitted effect of over 35% in size
Summary of the method: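 cAMP accumulation in DRD2-HEK293 cells measured by HTRF after 1 h detection; compounds added 10 min before NKH477 (200nM […]) forskolin-analogue stimulation, 30 min at room temperature, with Ro20-1724 present at 0.1 mM final.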

[19] = target: D(2) dopamine receptor (Homo sapiens) (UniProt P14416); assay: Dopamine D2 receptor (DRD2) small molecule antagonists, cell-based qHTS assay (AID 1963595; active = well fitted inhibition curve with a large enough effect in the signal ratio in the repeat runs, with a control signal flat; the % refers to the signal ratio; note: potency is the fitted concentration of half-maximal effect)
Summary of the method: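 In this cell-based antagonist screen, compounds act for 10 min at room temperature before a 30 min challenge with 12 nM quinpirole and 200 nM NKH477. cAMP is quantified by HTRF competition in DRD2-HEK293 cells containing 0.1 mM Ro20-1724.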

[20] = cAMP Responsive Elements (CRE) small molecule agonists, cell-based qHTS assay (AID 1963590)
Summary of the method: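 CRE-bla HEK 293T cells in DMEM with 10% dialyzed FBS, NEAA, pyruvate and 25 mM HEPES were plated 18 h at 37 C/5% CO2, then exposed to compounds in DMSO for 3 h before LiveBLAzer B/G FRET substrate addition.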

Measured: Potency

Gonadotropin-releasing hormone receptor (Homo sapiens), sequence (P30968 whole entry, looked up): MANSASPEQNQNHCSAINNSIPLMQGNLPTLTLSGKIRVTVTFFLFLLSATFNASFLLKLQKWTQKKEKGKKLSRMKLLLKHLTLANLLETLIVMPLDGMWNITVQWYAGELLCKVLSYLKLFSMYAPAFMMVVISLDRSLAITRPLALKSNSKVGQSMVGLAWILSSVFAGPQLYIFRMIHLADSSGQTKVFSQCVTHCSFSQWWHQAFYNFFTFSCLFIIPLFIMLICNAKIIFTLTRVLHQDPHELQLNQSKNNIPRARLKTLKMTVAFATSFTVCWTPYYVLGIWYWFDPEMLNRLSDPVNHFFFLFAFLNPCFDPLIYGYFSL
Beta-2 adrenergic receptor (Homo sapiens), sequence (P07550 whole entry, looked up): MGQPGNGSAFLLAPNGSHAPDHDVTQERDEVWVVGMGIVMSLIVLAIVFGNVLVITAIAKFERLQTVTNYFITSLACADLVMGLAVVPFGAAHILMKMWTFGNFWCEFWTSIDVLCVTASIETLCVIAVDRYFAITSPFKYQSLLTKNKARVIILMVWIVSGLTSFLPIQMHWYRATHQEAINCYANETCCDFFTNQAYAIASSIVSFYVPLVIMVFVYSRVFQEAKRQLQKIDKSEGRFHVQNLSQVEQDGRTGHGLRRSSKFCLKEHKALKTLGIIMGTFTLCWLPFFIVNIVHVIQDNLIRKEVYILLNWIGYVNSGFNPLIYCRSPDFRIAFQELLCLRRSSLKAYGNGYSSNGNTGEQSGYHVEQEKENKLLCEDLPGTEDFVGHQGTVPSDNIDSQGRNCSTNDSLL
Muscarinic acetylcholine receptor M1 (Homo sapiens), sequence (P11229 whole entry, looked up): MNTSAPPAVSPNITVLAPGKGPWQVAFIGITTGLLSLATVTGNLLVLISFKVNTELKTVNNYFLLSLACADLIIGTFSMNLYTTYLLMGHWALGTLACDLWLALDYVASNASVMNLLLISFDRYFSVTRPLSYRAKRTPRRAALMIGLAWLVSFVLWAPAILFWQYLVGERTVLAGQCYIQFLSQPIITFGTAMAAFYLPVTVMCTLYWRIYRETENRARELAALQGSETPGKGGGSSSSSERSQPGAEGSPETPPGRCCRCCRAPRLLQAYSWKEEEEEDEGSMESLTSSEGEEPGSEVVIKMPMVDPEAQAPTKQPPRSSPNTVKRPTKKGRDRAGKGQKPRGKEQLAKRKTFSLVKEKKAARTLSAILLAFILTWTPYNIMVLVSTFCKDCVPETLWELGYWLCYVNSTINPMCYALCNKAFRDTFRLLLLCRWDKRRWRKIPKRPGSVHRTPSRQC
KiSS-1 receptor (Homo sapiens), sequence (Q969F8 whole entry, looked up): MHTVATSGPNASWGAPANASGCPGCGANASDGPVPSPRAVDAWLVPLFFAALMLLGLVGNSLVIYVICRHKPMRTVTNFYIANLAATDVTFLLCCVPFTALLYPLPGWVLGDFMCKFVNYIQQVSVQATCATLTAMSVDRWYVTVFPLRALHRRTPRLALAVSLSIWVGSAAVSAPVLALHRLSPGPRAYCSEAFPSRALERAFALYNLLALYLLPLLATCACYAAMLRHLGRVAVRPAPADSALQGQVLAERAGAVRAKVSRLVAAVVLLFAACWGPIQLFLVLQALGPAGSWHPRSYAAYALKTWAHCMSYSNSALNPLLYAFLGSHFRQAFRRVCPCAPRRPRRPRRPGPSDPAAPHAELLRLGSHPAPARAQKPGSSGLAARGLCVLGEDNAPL
D(2) dopamine receptor (Homo sapiens), sequence (P14416 whole entry, looked up): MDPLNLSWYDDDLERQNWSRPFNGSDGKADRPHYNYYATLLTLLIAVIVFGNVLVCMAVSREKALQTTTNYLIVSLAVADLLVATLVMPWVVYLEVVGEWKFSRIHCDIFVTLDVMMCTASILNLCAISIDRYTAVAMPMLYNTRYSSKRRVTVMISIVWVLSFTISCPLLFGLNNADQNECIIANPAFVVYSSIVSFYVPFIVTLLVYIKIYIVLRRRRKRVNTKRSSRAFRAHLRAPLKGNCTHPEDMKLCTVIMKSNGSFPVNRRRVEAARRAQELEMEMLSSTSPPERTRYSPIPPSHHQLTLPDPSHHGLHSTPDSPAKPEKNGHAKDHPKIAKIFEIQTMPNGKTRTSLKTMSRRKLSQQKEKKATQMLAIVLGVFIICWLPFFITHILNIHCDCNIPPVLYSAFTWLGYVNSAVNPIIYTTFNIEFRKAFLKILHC
5-hydroxytryptamine receptor 2A (Homo sapiens), sequence (P28223 whole entry, looked up): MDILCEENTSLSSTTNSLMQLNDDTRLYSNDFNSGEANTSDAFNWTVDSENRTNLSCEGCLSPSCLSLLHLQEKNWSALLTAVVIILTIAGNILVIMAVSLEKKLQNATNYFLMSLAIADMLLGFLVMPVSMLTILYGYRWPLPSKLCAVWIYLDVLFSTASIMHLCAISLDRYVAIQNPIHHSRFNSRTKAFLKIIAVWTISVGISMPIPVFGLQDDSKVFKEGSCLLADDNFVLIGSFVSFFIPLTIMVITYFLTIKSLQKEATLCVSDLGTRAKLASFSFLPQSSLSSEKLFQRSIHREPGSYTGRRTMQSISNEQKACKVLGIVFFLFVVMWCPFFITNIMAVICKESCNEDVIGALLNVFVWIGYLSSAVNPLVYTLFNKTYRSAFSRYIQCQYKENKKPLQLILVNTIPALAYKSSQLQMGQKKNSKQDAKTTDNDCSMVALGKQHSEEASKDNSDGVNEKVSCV

CC(C)=CCC/C(C)=C\C#N
not listed: [20]
inactive: all other assays above

CCOCCOCCOC(C)=O
not listed: [16] | [17] | [19]
inactive: all other assays above

CCN(Cc1c(F)cccc1Cl)c1c([N+](=O)[O-])cc(C(F)(F)F)cc1[N+](=O)[O-]
active: [2] 15.4 µM | [10] 25.7 µM
not listed: [18] | [20]
inactive: all other assays above

CC1CCc2cc(F)cc3c(=O)c(C(=O)O)cn1c23 (centres undefined)
not listed: [17] | [20]
inactive: all other assays above

CCOC(=O)CC#N
not listed: [20]
inactive: all other assays above

CCCCC(CC)COC(=O)COc1ccc(Cl)cc1Cl (centres undefined)
not listed: [20]
inactive: all other assays above

CCCCC(CC)(CO)CO
not listed: [18] | [20]
inactive: all other assays above

O=C1c2ccccc2C(=O)C1c1nc2ccccc2c(Br)c1O
active: [2] 24.3 µM
not listed: [16] | [19] | [20]
inactive: all other assays above

O=C1c2cccc(O)c2C(=O)c2c(O)cc(CO)cc21
active: [2] 13.7 µM
not listed: [20]
inactive: all other assays above

CS(=O)(=O)c1ccc([C@@H](C[C@H]2CCC(=O)C2)C(=O)Nc2cnccn2)cc1Cl
not listed: [16] | [20]
inactive: all other assays above

Cc1nc2ccccn2c(=O)c1CCN1CCC(C(=O)c2ccc(F)cc2)CC1
active: [19] 531 nM
not listed: [16] | [17]
inactive: all other assays above

Cc1cccc2nccnc12
not listed: [20]
inactive: all other assays above

COc1ccc(C)cc1[N+](=O)[O-]
not listed: [16] | [17] | [19]
inactive: all other assays above

COc1cc2c(cc1OC)C(=O)CC2
not listed: [20]
inactive: all other assays above

Cc1cccc(Oc2ccccc2)c1
active: [12] 1 nM
not listed: [20]
inactive: all other assays above
